From PubChem BioAssay AID1863 (Southern Research Specialized Biocontainment Screening …, 2009)
“And” between values parts separate entries of the source, which are not always exact repeats. Equal entries are not always repeated. About 480 (0.16%) of roughly 300,000 compounds were called active.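 How the source made its calls: active means inhibition over 29.93%, a cutoff 3 SD above the screen mean, later confirmed by dose response; inconclusive means inhibition over 29.93% but no dose response follow-up; inactive means inhibition at most 29.93% or unconfirmed.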 The list is a sample of the results. Measured potencies and affinities stand elsewhere.

Experiment: inhibitors of PhoP regulon expression, primary screen, Salmonella Typhimurium, GFP reporter (AID 1863);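 further: 0% = low Mg2+ inducing control and 100% = high Mg2+ repressing control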
Conditions: S. Typhimurium PhoP-regulated promoter GFP reporter, 4 h; at 50 µM; hits give high values

inhibition, inactive:
COc1cccc2cc(CC(=O)c3cc(C)ccc3C)c(=O)oc12 -3.13%
CCOc1ccc(NC(=O)CN(C)C(=O)c2ccc3nc(CC)c(CC)nc3c2)cc1OCC -9.1%
CC(C)C[C@H](NC(=O)c1nc[nH]c1C(=O)NCCCCCNC(=O)OC(C)(C)C)C(=O)OCc1ccccc1 -4.74%
Cc1ccc(S(=O)(=O)N2CCN(C(=O)CC(C)C)CC2)cc1 3.71%
Cc1ccc(NC(=O)Nc2ccon2)cc1Cl 0.2%
Clc1ccccc1CONc1ncnc2nonc12 -2.15%
CCC(C)(C)NC(=O)Cc1ccc(OC)c(OC)c1 -10.6%
O=Cc1c(F)cccc1N1CCCC1 8.32%
Cc1cccc(NC(=O)CC2(CC(=O)O)CCCC2)c1 -1.98%
Cc1ccc(C2N(c3ccc(Cl)cc3)C(=O)N3CCCN23)cc1 (centres undefined) -0.36%
O=[N+]([O-])c1cc2cccnc2c2ncccc12 -10.2%
CCOC(=O)COc1cc([N+](=O)[O-])cc2cccnc12 1.41%
CN(C)[C@@H]1C(=O)C(C(=O)NCN2CCCC2)=C(O)[C@@]2(O)C(=O)C3=C(O)c4c(O)cccc4[C@@](C)(O)C3CC12 (some centres undefined) 1.32%
O=C1C(Oc2ccc(Cl)cc2)C(c2ccc3c(c2)OCO3)N1CC1CCCO1 (centres undefined) -1.66%
COc1ccc(-c2cc(C(F)(F)F)n3nc(C(=O)N4CCN5CCCC5C4)cc3n2)cc1OC (centres undefined) 8.34%
CN1C(=O)[C@@H]2[C@H](C1=O)[C@@H]1C(=O)Nc3ccccc3C(=O)N1[C@@H]2c1ccc(F)cc1 6.12%
CC1Cc2ccccc2N1C(=O)CSc1nnnn1-c1ccc2c(c1)OCCO2 (centres undefined) 4.49%
C#CCOCCOCCOCCNc1nc(N2CCN(C(=O)CCCCCCCCCCNC(=O)[C@H](CCCCN)n3cc(C[C@@H](C)CC)nn3)CC2)nc(N2CCN(C(=O)CCCCCCCCCCNC(=O)[C@H](CCCCN)n3cc(C[C@@H](C)CC)nn3)CC2)n1 20.6%
C#CCOCCOCCOCCNc1nc(N2CCN(C(=O)CCCCCCCCCCNC(=O)[C@H](CCCCN)n3cc(C)nn3)CC2)nc(N2CCN(C(=O)CCCCCCCCCCNC(=O)[C@H](CCCN=C(N)N)n3cc(C[C@@H](C)CC)nn3)CC2)n1 23.8%
C#CCOCCOCCOCCNc1nc(N2CCN(C(=O)CCCCCCCCCCNC(=O)[C@H](CCCCN)n3cc(CCO)nn3)CC2)nc(N2CCN(C(=O)CCCCCCCCCCNC(=O)[C@H](CCCN=C(N)N)n3cc(C[C@@H](C)CC)nn3)CC2)n1 25.8%
C#CCOCCOCCOCCNc1nc(N2CCN(C(=O)CCCCCCCCCCNC(=O)[C@H](CCCCN)n3cc(CCCC(=O)O)nn3)CC2)nc(N2CCN(C(=O)CCCCCCCCCCNC(=O)[C@H](CCCN=C(N)N)n3cc(C[C@@H](C)CC)nn3)CC2)n1 -5.84%
Cc1cc(C)cc(NC(=O)CN(C)S(=O)(=O)c2cccc3nsnc23)c1 -9.89%
CC(C)CCNC(=O)NC(=O)COC(=O)CCN=C1NS(=O)(=O)c2ccccc21 -10.2%
COC(=O)CCC(=O)N1CN2CN(C(=O)CCC(=O)OC)CC([N+](=O)[O-])(C2)C1 -5.21%
c1ccc(Nc2nn[nH]n2)cc1 -21.5%
CCC(=O)O[C@@H]1CC(=O)O[C@H](C)CC=CC=C[C@@H](O)[C@H](C)C[C@H](CC=O)[C@H](O[C@H]2O[C@H](C)[C@@H](O[C@H]3C[C@@](C)(O)[C@@H](OC(=O)CC)[C@H](C)O3)[C@H](N(C)C)[C@H]2O)[C@H]1OC -22.5%
CC[C@H]1OC(=O)[C@H](C)[C@@H](O[C@H]2C[C@@](C)(OC)[C@@H](O)[C@H](C)O2)[C@H](C)[C@@H](O[C@@H]2O[C@H](C)C[C@H](N(C)C)[C@H]2O)[C@](C)(OC)C[C@@H](C)C(=O)[C@H](C)[C@@H](O)[C@]1(C)O -8.63% and -8.23%
CC1CCCN(C(=O)c2ccc(S(=O)(=O)Nc3ccccc3Cl)cc2)C1 (centres undefined) 3.82%
Cc1ccc(CN2C(=O)CCC2C(=O)NCCN2CCN(c3cccc(Cl)c3)CC2)cc1 (centres undefined) -4.51%
CCOCCCNC(=O)c1ccc2c(c1)ncn2-c1ccc(C)cc1C -8.15%
COc1cc(/C=N/N=C(N)N)ccc1OCc1ccc(Cl)cc1 2.42%
NC(N)=N/N=C/c1ccc(OCc2ccc(Cl)cc2Cl)cc1 -0.84%
NC(N)=N/N=C/c1ccc(OCc2ccccc2)cc1 17.1%
NC(N)=N/N=C/c1ccc(OCc2ccccc2)c(OCc2ccccc2)c1 10.4%
CCn1ncc(Cl)c1C(=O)NC(=S)Nc1c(C)cc(C)cc1[N+](=O)[O-] 8.05%
CC(=O)c1cccc(NC(=O)CCCNC(=O)c2ccc(Cl)cc2)c1 0.5%
O=C(O)[C@@H]1CSC2c3ccccc3C(=O)N21 (some centres undefined) -0.36%
CSCC[C@H](NC(=O)Nc1ccc(Oc2ccccc2)cc1)C(=O)O 0.47%
COC(=O)CSc1nc(N)c(C#N)c(CC(C)C)c1C#N -5.81%
Cc1ccc(NS(=O)(=O)c2ccc3c(c2)NC(=O)CCS3)cc1F 4.54%
COc1ccc(NC(=O)C/C(C)=N/NC(=O)c2cccs2)c([N+](=O)[O-])c1 6.98%
COc1ccccc1NC(c1cccnc1)c1ccc2cccnc2c1O (centres undefined) 24.8%
Oc1ccccc1C(Nc1nccs1)c1ccc2cccnc2c1O (centres undefined) 1.53%
Oc1c(C(Nc2cccc(C(F)(F)F)c2)c2cccnc2)ccc2cccnc12 (centres undefined) 69.6%
Cc1ccc2ccc(C(Nc3ccccn3)c3ccccc3)c(O)c2n1 (centres undefined) 26.2%
O=C(Cc1cccs1)NCc1ccncc1 20.6%
CC1(C)CCC/C(=C\c2ccccc2)C1=O -2.34%
O=S(=O)(/N=C(/NNS(=O)(=O)c1ccccc1)c1ccccc1)c1ccccc1 -3.53%
CCN(CC)CCN(C)c1ccc(N2C(=O)C3CC=CCC3C2=O)cc1[N+](=O)[O-] (centres undefined) -7.43%
Oc1ccccc1Nc1nc(NCC2CCCO2)c2ccccc2n1 (centres undefined) 13.1%
Oc1ccc(Nc2nc(NCC3CCCO3)c3ccccc3n2)cc1 (centres undefined) -10.2%
c1ccc(Nc2nc(NCC3CCCO3)c3ccccc3n2)cc1 (centres undefined) -1.89%
COc1ccc(Nc2nc(NCC3CCCO3)c3ccccc3n2)c(OC)c1 (centres undefined) 0.13%
COCCOCC(O)CN1CCN(c2ccccc2)CC1 (centres undefined) 4.06%
COc1ccccc1-c1noc(-c2ccccc2C(=O)NCC2CCCO2)n1 (centres undefined) -3.19%
Fc1cccc(Nc2c3c(nc4ccccc24)CCC3)c1 6.97%
COc1ccc(Nc2c3ccccc3nc3ccccc23)cc1 -2.51%
CCOc1ccc(Nc2nc(N)c3ccccc3n2)cc1 29.9%
Cc1cc(Nc2cccc(O)c2)c2ccccc2n1 13.6%
COc1ccc(Nc2c3c(nc4ccccc24)CCC3)cc1 12.7%
Cc1ccc2nc3c(c(Nc4ccccc4)c2c1)CCC3 21.7%
c1ccc(Nc2c3c(nc4ccccc24)CCC3)cc1 20.2%
O=C(O)c1cccc(Nc2c3ccccc3nc3ccccc23)c1 10.2%
Nc1n[nH]c(N)c1N=Nc1ccccc1F -3.09%
CCC(=O)Nc1ccc(C(=O)CSc2nc(N)cc(N)n2)cc1 4.88%
CS(=O)(=O)N1CCN(c2ccccc2NC(=O)c2cccnc2)CC1 -0.66%
CC(C)CCNC(=O)c1c(CSc2ccccc2)noc1C(=O)NCc1ccccc1 -1.54%
Cc1cc(-c2nnc(SCC(=O)Nc3ccc(F)cc3F)n2N)n[nH]1 -6.5%
COc1ccc(S(=O)(=O)N2CCC(C(=O)Nc3c(F)cccc3F)CC2)cc1 14.7%
Cn1c(=O)[nH]c(=O)c2c1nc(CN1CCN(c3ccc(F)cc3)CC1)n2CCCc1ccccc1 -9.74%
CO[C@@]12[C@H](COC(N)=O)C3=C(C(=O)C(C)=C(N)C3=O)N1C[C@@H]1N[C@@H]12 17.4%
COc1ccc(C(=O)N2CCN(c3ncccn3)CC2)cc1 6.73%
COc1ccc(-n2c(SCc3cccnc3)nc3c(c2=O)SCC3)cc1OC -5.3%
Cc1ccccc1OCC(=O)NCC(=O)N/N=C/c1cccc([N+](=O)[O-])c1 -0.52%
CCS(=O)(=O)Nc1c(C)n(C)n(-c2ccccc2)c1=O -5.83%
NS(=O)(=O)c1ccc(CNC(=O)c2cc(-c3cccnc3)nc3ccc(Br)cc23)cc1 -5.23%
Cc1ccccc1N1CCN(C2CCCN(C(=O)c3ccccn3)C2)CC1 (centres undefined) -6.14%
CCn1cc(C(=O)O)c(=O)c2cnc(N3CCN(C(=S)NC(=O)c4ccc(OC)cc4)CC3)nc21 1.6%
CCn1cc(C(=O)O)c(=O)c2cc(F)c(N3CCN(S(=O)(=O)c4ccc(Br)cc4)CC3)cc21 3.63%
CCn1cc(S(=O)(=O)c2ccc(OC)cc2)c(=O)c2cc(F)c(N3CCN(C)CC3)cc21 -6.69%
CCn1cc(C(=O)O)c(=O)c2cc(F)c(N3CCN(S(=O)(=O)c4ccc(NC(=O)OC)cc4)CC3)cc21 -9.02%
Cc1cccc(C(=O)NC(=S)N2CCN(C(=S)NC(=O)c3cccc(C)c3)CC2)c1 12.1%
C=CCCCCCCCCC(=O)N1CCN(c2cc3c(cc2F)c(=O)c(C(=O)O)cn3CC)CC1 11.3%
CCn1cc(C(=O)O)c(=O)c2cc(F)c(N3CCN(C(=S)NC(=O)c4cc(OC)cc(OC)c4)CC3)cc21 23.2%
